Potency and affinity values are given separately.
Tests used:
Staphylococcus aureus = settings: Concentration 32 ug.mL-1;; ASSAY_TEST Inhibition of Bacterial Growth; detection method Absorption (OD600); MEDIA CAMHB; plate type 384well; NBS; CORNING #3640; time 18 hr
Escherichia coli = settings: Concentration 32 ug.mL-1;; ASSAY_TEST Inhibition of Bacterial Growth; detection method Absorption (OD600); MEDIA CAMHB; plate type 384well; NBS; CORNING #3640; time 18 hr

SMILES	Inhibition (Staphylococcus aureus) [%]	Inhibition (Escherichia coli) [%]
CCOC(=O)c1ccc(NC(=O)Cn2nc3ccc(C(=O)Nc4cccc(C)c4)cn3c2=O)cc1	1.34	-4.77
Cc1ccc(C(=O)CSc2nnc3c(=O)n(-c4ccc(F)cc4)ccn23)c(C)c1	7.85	-6
O=C(Cn1nc2ccc(SC3CCCCC3)nn2c1=O)Nc1ccc(F)c(F)c1	-4.22	-6.38
CCOC(=O)c1ccccc1NC(=O)Cn1nc2c(Oc3cccc(OC)c3)nccn2c1=O	-10.31	1.57
Cc1nnc2ccc(S(=O)(=O)N(Cc3ccc(F)cc3)c3ccc4c(c3)OCO4)cn12	6.11	-4.59
O=C(Cn1nc2c(SCc3ccccc3)nccn2c1=O)NCc1ccc(Cl)cc1	-0.34	-19.62
CCN(C(=O)Cn1nc2cc(C)nc(Nc3ccc(C)c(F)c3)n2c1=O)c1ccccc1	15.67	-1.02
Cc1nnc2c(=O)n(CC(=O)Nc3ccccc3F)c3ccccc3n12	-11.2	1.77
Cn1c(=O)c2ccc(C(=O)NC3CCCC3)cc2n2c(SCc3c(F)cccc3Cl)nnc12	12.53	0.61
CCc1ccc(N(Cc2ccccc2)S(=O)(=O)c2cccn3c(CC)nnc23)cc1	13.69	-0.95
O=C(Cn1nc2ccc(Sc3ccccc3)nn2c1=O)Nc1ccc(Cl)cc1	14.57	0.83
CCCN(C)c1nccn2c(=O)n(CC(=O)Nc3cccc(C(F)(F)F)c3)nc12	6.48	3.02
Cc1cccc(Oc2nc3ccccc3n3c(=O)n(CC(=O)Nc4cccc(C#N)c4)nc23)c1C	-4.2	-5.56
Cc1ccc(NC(=O)Cn2nc3c(Sc4ccccc4)nc4ccccc4n3c2=O)cc1C	-2.53	-4.65
COc1ccc(-c2cc3c4nnc(CCC(=O)N5CCN(c6ccccc6F)CC5)n4ccn3n2)cc1	13.19	1.66
COc1ccc(-c2cc3c4nnc(CCC(=O)NCCc5ccccc5)n4ccn3n2)cc1	6.36	2.69
COc1cccc(-n2ccn3c(SCC(=O)c4ccc(C)cc4)nnc3c2=O)c1	8.57	-9.45
Cc1ccc(C)c(NC(=O)Cn2nc3cc(C)nc(Nc4ccc(F)cc4)n3c2=O)c1	-0.57	-5.84
COc1ccc(CNC(=O)Cn2nc3c(N4CCN(c5ccccc5C)CC4)nccn3c2=O)cc1	6.39	-3.43
COc1ccc(-n2ccn3c(=O)n(Cc4cc(C)ccc4C)nc3c2=O)cc1Cl	5.41	-0.01
COc1ccc(NC(=O)Cn2nc3c4cc(-c5ccc(C)c(C)c5)nn4ccn3c2=O)c(OC)c1	-8.81	-14.02
CC1CCc2c(sc3ncn4c(=O)n(CC(=O)Nc5ccc6c(c5)CCC6)nc4c23)C1 (configuration not stated)	4.65	-2.81
CCc1ccc(N(Cc2ccc(C)cc2)S(=O)(=O)c2cccn3cnnc23)cc1	18.47	2.14
CCc1nnc2c(S(=O)(=O)N(Cc3cccc(OC)c3)c3ccccc3)cccn12	13.09	-2.65

SMILES	Inhibition (Staphylococcus aureus) [%]	Inhibition (Escherichia coli) [%]
COc1ccc(-c2cc3c4nnc(SCC(=O)NCc5ccc(C)cc5)n4ccn3n2)cc1	-10.11	0.51
CSc1cccc(NC(=O)Cn2nc3c(Sc4ccc(C)cc4C)nccn3c2=O)c1	-13.41	-16.34
COc1cccc(Sc2nc3ccccc3n3c(=O)n(CC(=O)Nc4ccc(C)cc4)nc23)c1	4.18	-1.95
O=c1c2sccc2n2c(=O)n(Cc3ccccc3Cl)nc2n1Cc1cccs1	-1.31	-2.76
Cc1cc2nn(CC(=O)NCc3ccc4c(c3)OCO4)c(=O)n2c(Nc2ccccc2C)n1	0.76	-4.19
CCCCn1c(=O)c2sccc2n2c(=O)n(CC(=O)c3ccc(OC)cc3)nc12	3.9	0.74
Cc1cc2nn(CC(=O)Nc3cc(F)cc(F)c3)c(=O)n2c(Nc2ccc(F)c(C)c2)n1	7.29	-2.56
CCOc1ccc(N(Cc2ccc(F)cc2)S(=O)(=O)c2ccc3nncn3c2)cc1	-10.69	-16.83
O=c1c2nnc(-c3cccc([N+](=O)[O-])c3)n2ccn1-c1ccc(F)cc1	13.28	-1.02
COc1ccc(C)cc1NC(=O)Cn1nc2ccc(SCc3ccc(Cl)cc3)nn2c1=O	8.35	-14.85
COC(=O)c1ccc(NC(=O)Cn2nc3ccc(SCc4ccc(Cl)cc4)nn3c2=O)cc1	18.39	1.59
COc1ccc(NC(=O)C(C)Sc2nnc3c(=O)n(-c4ccccc4)ccn23)cc1 (configuration not stated)	4.59	4.26
Cc1cc2nn(CC(=O)Nc3ccc(F)cc3F)c(=O)n2c(Nc2ccc(C)c(F)c2)n1	8.31	-0.48
Cc1ccc2c(c1)N(C(=O)Cn1nc3ccc(S(=O)(=O)C(C)(C)C)nn3c1=O)CCO2	10.43	3.75
CCc1ccc(N(Cc2cccc(Cl)c2)S(=O)(=O)c2cccn3c(C)nnc23)cc1	10.13	-1.93
Cc1cc2nn(CC(=O)Nc3ccc(C)c(F)c3)c(=O)n2c(Nc2ccc(C)c(F)c2)n1	6.9	-1.96
COc1ccc(NC(=O)CSc2nnc3c(=O)n(-c4cccc(OC)c4)ccn23)cc1	14.04	-12.03
Cc1cccc(C)c1NC(=O)Cn1nc2c3c4c(sc3ncn2c1=O)CCCC4	7.51	-3.38
Cc1cc(C)cc(N(Cc2cccc(F)c2)S(=O)(=O)c2cccn3c(C)nnc23)c1	2.22	-5.24
COc1cccc(NC(=O)Cn2c(=O)c3nnc(C(C)C)n3c3ccccc32)c1	22.3	0.77
O=C(Cn1nc2ccc(Sc3cccc(F)c3)nn2c1=O)Nc1ccc(Cl)cc1	7.1	-8.49
CC(C)c1nnc2c(SCC(=O)Nc3ccc(F)cc3F)nc3ccccc3n12	6.8	1.07
COc1cccc(Oc2nccn3c(=O)n(CC(=O)Nc4ccc(OC)c(OC)c4)nc23)c1	15.47	-2.07
Cc1ccccc1NC(=O)Cn1nc2ccc(SC3CCCCC3)nn2c1=O	2.21	-7.39

SMILES	Inhibition (Staphylococcus aureus) [%]	Inhibition (Escherichia coli) [%]
CCc1ccc(NC(=O)Cn2nc3c4cc(-c5ccc(C)c(C)c5)nn4ccn3c2=O)cc1	1.77	-6.18
CCc1ccc(N(Cc2ccc(Cl)cc2)S(=O)(=O)c2cccn3c(C)nnc23)cc1	0.63	-8.46
CCc1nnc2c(SCC(=O)Nc3ccc(Br)cc3)nc3ccccc3n12	-16.96	0.98
O=S(=O)(c1ccc2nncn2c1)N(Cc1cccc(F)c1)c1ccc(F)c(F)c1	3.37	-6.8
COc1ccc(-c2cc3c4nn(CC(=O)Nc5ccc6c(c5)OCO6)c(=O)n4ccn3n2)cc1	8.96	6.89
O=S(=O)(c1ccc2nncn2c1)N(Cc1cc(F)cc(F)c1)c1ccc(F)cc1	2.59	-3.43
CC(C)CCn1c(=O)c2sccc2n2c(=O)n(Cc3ccccc3Cl)nc12	8.43	1.09
C=Cc1ccc(CN(c2ccc3c(c2)OCO3)S(=O)(=O)c2ccc3nncn3c2)cc1	3.79	-6.77
Cc1ccc(C)c(C(=O)CSc2nnc3c(=O)n(-c4ccc(F)c(F)c4)ccn23)c1	18.46	1.4
Cc1ccc(C)c(NC(=O)Cn2nc3c(Sc4ccccc4)nccn3c2=O)c1	6.23	-5.56
CCCCc1ccc(NC(=O)Cn2nc3c(Sc4ccccc4)nccn3c2=O)cc1	4.84	-9.71
CCCN(C)c1nccn2c(=O)n(CC(=O)Nc3ccc(F)cc3)nc12	13.38	-2.86
COc1ccc(OC)c(NC(=O)Cn2nc3c4cc(-c5ccc(Cl)cc5)nn4ccn3c2=O)c1	-2.94	-2.51
Cc1cc2nn(CC(=O)Nc3ccccc3F)c(=O)n2c(Nc2ccc(C)c(F)c2)n1	-7.63	-14.62
O=C(CSc1nnc2c(=O)n(-c3cccc(F)c3)ccn12)NCCc1ccccc1	-2.66	-10.98
CCc1nnc2c(SCC(=O)Nc3ccc(C(C)=O)cc3)nc3ccccc3n12	4.71	4.62
O=C(Cn1nc2c3sc(N4CCCC4)nc3ncn2c1=O)Nc1ccc(F)c(Cl)c1	15.3	1.03
N#CCn1nc2n(Cc3ccccc3)c(=O)c3ccccc3n2c1=O	14.89	2.96
Cc1cc(C)cc(NC(=O)Cn2nc3ccc(SC(C)(C)C)nn3c2=O)c1	9.02	-2.5
O=C(Cn1nc2c(N3CCOCC3)nc3ccccc3n2c1=O)NCc1ccccc1Cl	-2.26	-4.63
CCc1ccccc1NC(=O)Cn1nc2c(SC3CCCCC3)nccn2c1=O	7.59	-2.96
Cc1ccc(N(Cc2cc(F)cc(F)c2)S(=O)(=O)c2cccn3c(C)nnc23)cc1	11.96	-4.21
COc1ccc(CN(c2ccc(F)c(F)c2)S(=O)(=O)c2ccc3nncn3c2)cc1	-0.97	-4.01

Reference: ChEMBL document CHEMBL4513146, “CO-ADD screening of Karazin Kharkiv National University (Ukraine) compounds”
